Sampled rows, rich in hits. Any-hit rate of the full collection: about 3.4%.
PAX8 inh HTS: lowers PAX8-driven luciferase in RMG-I cells | RMG-I TPO-luciferase reporter, SteadyGlo, 24 h | 360,000 tested, 1.2% active | inhibition, % at 12.6 µM;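 active = mean replicate inhibition at least 60% with every replicate also reaching 60%; inconclusive = only one of the two criteria is met; inactive = mean below 60% and not all replicates reaching 60%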;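 note: luciferase light reporting Pax8 driven TPO promoter activity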
PGC1a acetyl inh: PGC1a acetylation modulation, inhibitor mode; inhibition, % at 15.6 µM; 350,000 tested, 0.17% active; U2OS PGC1a acetylation, AlphaScreen anti-acetyl-lysine; with virally co-expressed GCN5 acetyltransferase;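 active = every replicate shows inhibition of at least 40%; inconclusive = mean inhibition at least 40% but some replicate below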
LGR2 antag: Drosophila LGR2 receptor signaling inhibition; 380,000 tested, 0.35% active; HEK293 LGR2, CRE-luciferase, bursicon-stimulated, 4 h; inhibition, % at 9.99 µM;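 active = drop in luminescence signal, shown as inhibition above about 50% in the replicate tests, limit read from the data, passing the limit was not always enough; inconclusive = probably only some replicates passing the limit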;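 note: agonist challenge used bursicon conditioned medium at about half maximal strength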
EWS-Fli block: EWS/Fli transcriptional activity inhibition. A673 NR0B1-luciferase reporter, viability-normalised. inhibition, % at 12.6 µM. 350,000 tested, 0.67% active. AID 651661;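 active = mean inhibition of at least 50% after viability correction, with every replicate also passing that limit; inconclusive = mean reaches 50% but only one of two replicates passes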;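 note: firefly luciferase signal divided by Alamar Blue viability fluorescence both relative to DMSO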
Ecoli rRNA inh: inhibitors of bacterial rRNA selective over humanized ribosomes. E. coli WT GFP vs humanized-ribosome RFP mutants, fluorescence, 24 h; hits give low values; DMSO median 0, no signal -100. 350,000 tested, 1.6% active. GFP signal change (wild-type ribosome), % (no concentration beside the values);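 active = significant combined selectivity score with lowered wild-type GFP, culture density cut under 30%, mutant RFP and density less affected; inactive = any of these conditions unmet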
SIRT5 inh: sirtuin-5 (human) deacylase inhibition | Q9NXA8 | Purified SirT5, succinyl-peptide AMC, trypsin-coupled fluorescence | inhibition, % at 15 µM | 330,000 tested, 1.1% active | AID 652115; in the data active = inhibition above about 15%; inconclusive = no clear call, values can overlap the other calls
Target sequence (Q9NXA8 whole entry, looked up): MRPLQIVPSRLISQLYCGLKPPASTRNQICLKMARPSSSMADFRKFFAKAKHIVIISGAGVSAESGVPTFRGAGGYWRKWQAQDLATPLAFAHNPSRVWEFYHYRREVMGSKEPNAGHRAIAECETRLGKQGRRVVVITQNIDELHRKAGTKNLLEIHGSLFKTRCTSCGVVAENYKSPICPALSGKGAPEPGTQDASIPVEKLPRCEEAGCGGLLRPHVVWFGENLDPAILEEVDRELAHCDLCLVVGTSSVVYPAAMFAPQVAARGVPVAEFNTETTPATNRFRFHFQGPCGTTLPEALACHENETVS
Large screens that a line does not name were inactive.

COc1ccc(Cl)cc1NC(=O)CN(C)S(=O)(=O)c1cccs1	Ecoli rRNA inh -32
O=C(OCc1ccc(Br)cc1)c1cc([N+](=O)[O-])ccc1N1CCOCC1	EWS-Fli block 62.3
CCC(=O)N1CC2(C1)CN(S(C)(=O)=O)[C@H](CO)c1[nH]c3cc(OC)ccc3c12	none (no result: PAX8 inh HTS, SIRT5 inh)
COc1ccc(S(=O)(=O)Nc2ccc3c(c2)C(=O)N([C@H](C)CO)C[C@H](C)[C@@H](CN(C)S(=O)(=O)c2ccc(C)cc2)OCCCC[C@H](C)O3)cc1	PAX8 inh HTS 78
O=C(c1ccc(F)cc1)N1CC(=O)N2[C@H](C1)[C@H](c1ccc(/C=C/c3ccccc3)cc1)[C@@H]2CO	PAX8 inh HTS 68.8
CCOc1ccc(N(CC(=O)Nc2ccc(C)cc2)S(=O)(=O)c2c(C)noc2C)cc1	none (no result: SIRT5 inh)
O=C(C[C@H]1CC[C@@H]2[C@H](COC[C@H](O)CN2C(=O)Nc2ccc(Cl)c(Cl)c2)O1)NCc1ccccc1	none
C[N+]1(C)CCC(=C2c3ccccc3CC(=O)c3sccc32)CC1	PGC1a acetyl inh 94 (no result: LGR2 antag, EWS-Fli block, Ecoli rRNA inh, SIRT5 inh)
COCC(=O)N(C)C[C@@H]1Oc2ncc(C#Cc3ccc(F)cc3)cc2C(=O)N([C@@H](C)CO)C[C@@H]1C	none (no result: PAX8 inh HTS)
O=C(C1CCC1)N1CCCCN2[C@H](CO)[C@@H](c3ccc(-c4cccc(F)c4)cc3)[C@@H]2C1	none (no result: LGR2 antag, Ecoli rRNA inh)
CC(C)(C)C(=O)Nc1ccc(Sc2ccc([N+](=O)[O-])cc2)cc1	none (no result: PGC1a acetyl inh)
CC1Cc2cc(C(=O)O)ccc2O1 (stereo not given)	none (no result: PAX8 inh HTS, LGR2 antag, EWS-Fli block, Ecoli rRNA inh, SIRT5 inh)
C[C@H](CO)N1C[C@H](C)[C@@H](CN(C)Cc2ccc(C(=O)Nc3ccccc3N)cc2)Oc2ccc(NC(=O)C3CC3)cc2CC1=O	none
COc1cccc(-n2nnnc2SCC(=O)NCc2ccc3c(c2)OCO3)c1	Ecoli rRNA inh -21.1 (no result: PAX8 inh HTS)
Nc1cccc(-c2csc(-n3ncc(C(=O)O)c3C(F)(F)F)n2)c1	SIRT5 inh 29
O=C(Nc1ccccc1O)c1ccc(C(=O)c2ccccc2)o1	none (no result: PGC1a acetyl inh)
O=S(=O)(NCC1CCCO1)c1cnc(Cl)c(Br)c1 (stereo not given)	PAX8 inh HTS 110
O=C(C[C@H]1C=C[C@@H](NC(=O)Cc2ccccn2)[C@@H](CO)O1)NCCCN1CCOCC1	none
COc1cc(NC(=O)Nc2ccc(Cl)c(Cl)c2)c(C(=O)O)cc1OC	Ecoli rRNA inh -40
Cc1ccc(NC(=S)NC2CCCC2)cc1C	none (no result: EWS-Fli block, Ecoli rRNA inh, SIRT5 inh)
C[C@H](CO)N1C[C@H](C)[C@@H](CN(C)CC2CCCCC2)Oc2ccc(NC(=O)NC3CCCCC3)cc2CC1=O	none
C=CCNC(=S)N/N=C/c1ccc(C)cc1C	Ecoli rRNA inh -16.9
COc1ccc2nc(C(F)(F)Cl)c(C#N)c(N)c2c1	Ecoli rRNA inh -40 (no result: PGC1a acetyl inh)
O=C(CN1C(=O)c2ccccc2S1(=O)=O)c1ccccc1	none (no result: PAX8 inh HTS, LGR2 antag, EWS-Fli block, Ecoli rRNA inh, SIRT5 inh)
Cc1ccc(C#N)c(SCc2nnc(-c3ccc(Cl)cc3)o2)n1	LGR2 antag 66 (no result: EWS-Fli block, Ecoli rRNA inh, SIRT5 inh)
CCC(=O)Nc1ccc2c(c1)C(=O)N(C)[C@H]1CC[C@@H](CC(=O)N[C@@H](C)c3ccccc3)O[C@H]1CO2	none
Cc1cc(C(=O)N/N=C/c2ccc(-c3ccc([N+](=O)[O-])cc3C)o2)n[nH]1	Ecoli rRNA inh -41
CC(C)c1nc2sc3c(NCc4ccco4)ncnc3c2c2c1COC(C)(C)C2	PGC1a acetyl inh 59 (no result: PAX8 inh HTS, LGR2 antag, EWS-Fli block, Ecoli rRNA inh, SIRT5 inh)
C[C@H](CO)N1C[C@H](C)[C@@H](CN(C)Cc2ccc(Oc3ccccc3)cc2)OCc2ccccc2-c2c(n(C)c3ccccc23)C1=O	PAX8 inh HTS 89 (no result: PGC1a acetyl inh)
CCOc1ncccc1C(=O)N1CCN(c2cccc(C)c2C)CC1	PAX8 inh HTS 63.1, EWS-Fli block inconclusive (no result: PGC1a acetyl inh)
O=C(NCc1ccccc1)C1CCCN(c2ncnc3c2nc2n3CCCCC2)C1 (stereo not given)	none
COc1ccc(S(=O)(=O)NCCC(=O)NCc2ccc(F)cc2)cc1	PGC1a acetyl inh 80 (no result: PAX8 inh HTS, EWS-Fli block, Ecoli rRNA inh, SIRT5 inh)
CN1c2ccc(C#Cc3ccccc3)cc2[C@H]2[C@H](CCN2S(=O)(=O)c2ccccc2F)[C@H]1CO	none (no result: PAX8 inh HTS, PGC1a acetyl inh, LGR2 antag, EWS-Fli block, SIRT5 inh)
COc1ccc(S(=O)(=O)Nc2ccc3c(c2)CC(=O)N([C@@H](C)CO)C[C@H](C)[C@@H](CN(C)CC2CCCCC2)O3)cc1	SIRT5 inh 16 (no result: PAX8 inh HTS)
C[C@@H]1CN([C@H](C)CO)C(=O)c2cc(NS(=O)(=O)c3ccc(F)cc3)ccc2O[C@@H]1CN(C)Cc1ccc(C(F)(F)F)cc1	PAX8 inh HTS 115, EWS-Fli block 68
O=C(N/N=C/c1ccc2ncccc2c1)c1ccco1	LGR2 antag 55 (no result: PGC1a acetyl inh)
O=C(O)C(c1ccccc1)N1C(=O)/C(=C\c2ccc(-c3ccc(Br)cc3)o2)SC1=S (stereo not given)	SIRT5 inh 54
CC(C)NC(=O)Nc1ccc2c(c1)CC(=O)N(C)C[C@H](C)[C@H](CN(C)C)O2	none (no result: PAX8 inh HTS, PGC1a acetyl inh, LGR2 antag, EWS-Fli block, SIRT5 inh)
COc1ccc2[nH]c3c(C)c4ccncc4c(C)c3c2c1	EWS-Fli block 59 (no result: PAX8 inh HTS, LGR2 antag)
O=C(CN1C(=O)/C(=C\c2ccco2)SC1=S)Nc1ccc(O)cc1C(=O)O	SIRT5 inh 49 (no result: EWS-Fli block)
Cc1ccc(S(=O)(=O)Nc2cccc3c2O[C@@H](CN(C)S(=O)(=O)c2ccc(Cl)cc2)[C@H](C)CN([C@@H](C)CO)C3=O)cc1	none
CN(C)C(=O)C[C@@H]1CC[C@@H]2[C@H](COC[C@H](O)CN2CC2CC2)O1	none
CCOC(=O)C1=C(c2ccccc2)N=c2sc(=Cc3cc(OC)c(OC)c(OC)c3)c(=O)n2C1c1cccs1 (stereo not given)	SIRT5 inh 16 (no result: PGC1a acetyl inh)
COc1cc(OC)cc(-n2nnnc2SCC(=O)NCc2ccc3c(c2)OCO3)c1	none (no result: PAX8 inh HTS)
Cc1ccc(C(=O)n2c(N)nc3ccccc32)cc1	PAX8 inh HTS 64.8, LGR2 antag 88.6, EWS-Fli block 74.9
O=C(Nc1ccc2c(c1)[C@@H]1C[C@@H](CC(=O)N3CCc4ccccc4C3)O[C@@H](CO)[C@@H]1O2)Nc1ccccc1F	PAX8 inh HTS 64.3
COc1ccc(NC(=O)C(C)SCc2ccccc2)cc1OC (stereo not given)	none (no result: SIRT5 inh)
Cc1ccc(C(=O)NC2CCCCCCC2)c(Cl)c1	LGR2 antag 80, EWS-Fli block 56
Nc1ccc(Sc2nc3ccccc3[nH]2)cc1	Ecoli rRNA inh -22
C[C@@H]1CN([C@@H](C)CO)C(=O)c2cccc(NC(=O)Nc3ccc(C(F)(F)F)cc3)c2O[C@@H]1CN(C)C(=O)Nc1cccc2ccccc12	LGR2 antag 67 (no result: PAX8 inh HTS)
O=C(CSc1nnc(COc2cccc3cccnc23)o1)N1CCCC1	none
N=c1c2c(ncn1CCCO)Oc1ccc3ccccc3c1C2c1ccccc1 (stereo not given)	Ecoli rRNA inh -19.4
COC(=O)c1cc(C(=O)OC)n(Cc2ccc(F)cc2)c1C	Ecoli rRNA inh -40.5 (no result: PGC1a acetyl inh)
COC(=O)c1ccc(CN2CCCC(CO)(Cc3ccccc3F)C2)cc1 (stereo not given)	Ecoli rRNA inh -20
Cc1ccc(S(=O)(=O)CCC(=O)Nc2cc(C)on2)cc1	none (no result: SIRT5 inh)
